According to the supplement of paper PMC10849652:
About 7,900 targets were measured; listed, in parts, are those with a hit and a random draw of the rest. About 0.6% of all pairs of compound and target were hits.

compound: CC(C)(C)Cn1c(N)nc2ccc(-c3[nH]c(C(C)(C)C)nc3-c3ccc(F)cc3)nc21 [ralimetinib]; assay: log2 fold change, soluble protein after heating vs DMSO (PISA); higher = thermal stabilisation; K562 cells, 10 uM, 30 min; active = over 0.2 and 3.5 SD of the protein, either way, in both replicates (recomputed)
Outline: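 K562 cells at 2×10^6 cells/mL were given 10 μM compound for 30 min. Aliquots then went through 3 min of heating across 48°C-58°C, were pooled, and were extracted in PBS with 0.5% NP-40 at 4°C, and the supernatant after 21,000xg for 90 min was quantified by TMTpro 16plex LC-MS/MS with channel sums equalised. Thermal stability relative to control samples, from duplicates, is given as log2 fold change.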

Chain of UniProt Q03468 (Q03468 whole entry, looked up): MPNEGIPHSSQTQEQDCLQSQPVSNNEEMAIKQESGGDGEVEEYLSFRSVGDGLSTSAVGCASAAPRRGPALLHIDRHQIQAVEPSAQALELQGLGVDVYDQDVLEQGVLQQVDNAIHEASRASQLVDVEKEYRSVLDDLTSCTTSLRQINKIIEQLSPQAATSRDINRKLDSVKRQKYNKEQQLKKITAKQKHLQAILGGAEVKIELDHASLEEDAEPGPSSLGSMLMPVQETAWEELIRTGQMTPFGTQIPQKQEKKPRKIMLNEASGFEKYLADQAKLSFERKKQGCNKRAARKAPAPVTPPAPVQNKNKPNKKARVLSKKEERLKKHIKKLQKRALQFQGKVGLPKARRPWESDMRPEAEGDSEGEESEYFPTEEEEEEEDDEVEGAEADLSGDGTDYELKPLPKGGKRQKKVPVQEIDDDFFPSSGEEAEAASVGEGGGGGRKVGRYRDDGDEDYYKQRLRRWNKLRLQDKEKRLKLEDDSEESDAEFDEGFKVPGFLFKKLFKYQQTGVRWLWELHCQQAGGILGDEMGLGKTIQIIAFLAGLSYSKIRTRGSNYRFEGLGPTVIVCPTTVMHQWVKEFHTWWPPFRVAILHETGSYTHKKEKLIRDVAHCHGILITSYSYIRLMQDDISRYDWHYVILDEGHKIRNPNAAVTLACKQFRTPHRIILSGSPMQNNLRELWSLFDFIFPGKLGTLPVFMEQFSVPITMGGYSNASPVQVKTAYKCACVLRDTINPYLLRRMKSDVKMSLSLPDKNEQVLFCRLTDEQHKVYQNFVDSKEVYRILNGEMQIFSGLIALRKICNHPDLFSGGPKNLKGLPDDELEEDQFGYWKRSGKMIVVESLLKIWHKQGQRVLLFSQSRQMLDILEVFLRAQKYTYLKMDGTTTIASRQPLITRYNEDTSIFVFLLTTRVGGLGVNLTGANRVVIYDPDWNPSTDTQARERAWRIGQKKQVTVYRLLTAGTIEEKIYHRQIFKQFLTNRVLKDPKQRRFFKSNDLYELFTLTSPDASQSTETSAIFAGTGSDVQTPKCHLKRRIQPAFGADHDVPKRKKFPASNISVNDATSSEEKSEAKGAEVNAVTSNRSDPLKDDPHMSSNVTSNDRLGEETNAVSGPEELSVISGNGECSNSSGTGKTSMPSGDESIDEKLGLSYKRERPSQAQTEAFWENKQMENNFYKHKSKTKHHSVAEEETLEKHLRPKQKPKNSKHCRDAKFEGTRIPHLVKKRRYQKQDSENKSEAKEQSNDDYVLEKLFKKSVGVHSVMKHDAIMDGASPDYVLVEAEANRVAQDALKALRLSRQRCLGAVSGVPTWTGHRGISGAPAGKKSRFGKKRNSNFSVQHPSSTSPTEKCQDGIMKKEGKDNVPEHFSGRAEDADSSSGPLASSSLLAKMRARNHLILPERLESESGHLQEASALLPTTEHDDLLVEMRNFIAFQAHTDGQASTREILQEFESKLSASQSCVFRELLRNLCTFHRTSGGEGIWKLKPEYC
Chain of UniProt Q14320 (Q14320 whole entry, looked up): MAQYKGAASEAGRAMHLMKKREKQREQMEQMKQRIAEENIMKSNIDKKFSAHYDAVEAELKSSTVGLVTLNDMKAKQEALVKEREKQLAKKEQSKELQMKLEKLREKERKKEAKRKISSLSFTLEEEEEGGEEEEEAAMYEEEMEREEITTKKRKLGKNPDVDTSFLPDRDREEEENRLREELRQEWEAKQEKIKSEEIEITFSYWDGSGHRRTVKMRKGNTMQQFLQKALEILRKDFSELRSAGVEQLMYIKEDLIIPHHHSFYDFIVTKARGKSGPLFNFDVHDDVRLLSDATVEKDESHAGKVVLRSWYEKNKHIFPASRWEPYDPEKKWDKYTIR
Chain of UniProt Q8N3D4 (Q8N3D4 whole entry, looked up): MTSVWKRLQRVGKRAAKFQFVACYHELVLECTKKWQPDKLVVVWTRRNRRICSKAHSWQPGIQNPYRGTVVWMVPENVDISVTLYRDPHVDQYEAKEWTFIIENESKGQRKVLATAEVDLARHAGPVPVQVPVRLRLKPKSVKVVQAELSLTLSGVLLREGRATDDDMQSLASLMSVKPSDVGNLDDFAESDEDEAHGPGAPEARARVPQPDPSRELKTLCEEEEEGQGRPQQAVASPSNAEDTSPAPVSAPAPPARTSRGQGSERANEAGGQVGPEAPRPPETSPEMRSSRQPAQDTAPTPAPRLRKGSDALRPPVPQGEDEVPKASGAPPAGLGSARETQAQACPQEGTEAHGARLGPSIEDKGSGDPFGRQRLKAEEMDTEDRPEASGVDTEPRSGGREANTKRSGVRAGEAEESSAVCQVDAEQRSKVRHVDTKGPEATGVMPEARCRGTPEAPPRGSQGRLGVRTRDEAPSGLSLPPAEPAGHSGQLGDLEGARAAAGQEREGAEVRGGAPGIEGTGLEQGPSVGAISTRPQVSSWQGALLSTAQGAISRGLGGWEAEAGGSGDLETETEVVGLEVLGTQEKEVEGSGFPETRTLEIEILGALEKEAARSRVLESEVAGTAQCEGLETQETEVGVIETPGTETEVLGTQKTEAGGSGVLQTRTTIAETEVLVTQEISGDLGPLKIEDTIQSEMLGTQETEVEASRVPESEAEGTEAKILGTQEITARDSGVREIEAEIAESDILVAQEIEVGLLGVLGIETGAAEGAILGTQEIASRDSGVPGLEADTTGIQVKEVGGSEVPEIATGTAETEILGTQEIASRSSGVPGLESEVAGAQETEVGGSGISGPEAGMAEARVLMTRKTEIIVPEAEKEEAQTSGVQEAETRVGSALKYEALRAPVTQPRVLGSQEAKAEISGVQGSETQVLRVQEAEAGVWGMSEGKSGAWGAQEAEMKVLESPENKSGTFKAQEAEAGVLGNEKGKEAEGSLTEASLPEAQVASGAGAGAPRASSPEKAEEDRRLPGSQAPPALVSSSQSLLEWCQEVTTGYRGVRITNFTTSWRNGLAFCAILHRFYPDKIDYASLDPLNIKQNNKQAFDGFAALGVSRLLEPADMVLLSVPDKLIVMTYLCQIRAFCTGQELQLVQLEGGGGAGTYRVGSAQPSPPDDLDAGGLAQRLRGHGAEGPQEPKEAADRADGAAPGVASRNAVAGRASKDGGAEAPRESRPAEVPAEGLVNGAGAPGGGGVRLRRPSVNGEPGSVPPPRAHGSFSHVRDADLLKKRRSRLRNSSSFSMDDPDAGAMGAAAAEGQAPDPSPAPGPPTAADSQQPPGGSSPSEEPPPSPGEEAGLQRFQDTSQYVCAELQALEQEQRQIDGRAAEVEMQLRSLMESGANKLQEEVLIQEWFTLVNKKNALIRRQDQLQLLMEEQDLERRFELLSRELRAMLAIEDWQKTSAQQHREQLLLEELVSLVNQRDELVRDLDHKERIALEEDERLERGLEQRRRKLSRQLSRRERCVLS
Chain of UniProt Q7Z7A3 (Q7Z7A3 whole entry, looked up): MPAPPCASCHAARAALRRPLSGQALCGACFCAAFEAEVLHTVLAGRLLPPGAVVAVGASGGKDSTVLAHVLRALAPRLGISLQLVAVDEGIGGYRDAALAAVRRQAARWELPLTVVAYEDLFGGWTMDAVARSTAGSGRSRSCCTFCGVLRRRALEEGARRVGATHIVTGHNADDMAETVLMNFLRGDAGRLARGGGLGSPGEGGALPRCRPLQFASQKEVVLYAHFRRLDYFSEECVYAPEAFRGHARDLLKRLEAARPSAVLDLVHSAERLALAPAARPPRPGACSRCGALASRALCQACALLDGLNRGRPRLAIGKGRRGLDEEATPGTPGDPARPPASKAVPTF
Chain of UniProt Q9H2P9 (Q9H2P9 whole entry, looked up): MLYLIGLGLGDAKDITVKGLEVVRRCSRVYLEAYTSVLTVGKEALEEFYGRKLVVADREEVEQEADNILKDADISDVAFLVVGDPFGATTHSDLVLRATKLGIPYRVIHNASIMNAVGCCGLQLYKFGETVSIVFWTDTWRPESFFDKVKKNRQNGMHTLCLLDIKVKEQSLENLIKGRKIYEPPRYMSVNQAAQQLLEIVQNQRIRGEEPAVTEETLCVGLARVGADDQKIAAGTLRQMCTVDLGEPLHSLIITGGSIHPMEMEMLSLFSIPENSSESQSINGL
Chain of UniProt Q8NBA8 (Q8NBA8 whole entry, looked up): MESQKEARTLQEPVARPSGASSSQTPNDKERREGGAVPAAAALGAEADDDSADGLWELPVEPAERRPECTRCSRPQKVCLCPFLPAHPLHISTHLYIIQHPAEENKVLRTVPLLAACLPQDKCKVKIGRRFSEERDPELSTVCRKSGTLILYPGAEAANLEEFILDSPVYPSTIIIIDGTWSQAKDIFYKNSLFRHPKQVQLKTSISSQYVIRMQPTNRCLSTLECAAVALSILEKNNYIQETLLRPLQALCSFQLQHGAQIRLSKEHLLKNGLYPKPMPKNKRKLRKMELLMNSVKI
Chain of UniProt O00148 (O00148 whole entry, looked up): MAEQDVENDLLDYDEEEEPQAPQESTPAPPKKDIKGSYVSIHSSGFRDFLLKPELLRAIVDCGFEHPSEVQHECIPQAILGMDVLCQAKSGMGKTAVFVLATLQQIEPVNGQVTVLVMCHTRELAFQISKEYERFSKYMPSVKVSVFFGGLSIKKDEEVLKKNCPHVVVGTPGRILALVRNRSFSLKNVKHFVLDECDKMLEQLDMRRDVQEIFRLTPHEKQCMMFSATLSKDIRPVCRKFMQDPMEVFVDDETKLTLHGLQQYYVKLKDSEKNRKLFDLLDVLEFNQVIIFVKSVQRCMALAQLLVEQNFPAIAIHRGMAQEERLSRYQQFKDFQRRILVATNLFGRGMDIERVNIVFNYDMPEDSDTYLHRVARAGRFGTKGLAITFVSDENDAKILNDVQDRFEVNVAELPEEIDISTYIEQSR
Chain of UniProt Q9BW60 (Q9BW60 whole entry, looked up): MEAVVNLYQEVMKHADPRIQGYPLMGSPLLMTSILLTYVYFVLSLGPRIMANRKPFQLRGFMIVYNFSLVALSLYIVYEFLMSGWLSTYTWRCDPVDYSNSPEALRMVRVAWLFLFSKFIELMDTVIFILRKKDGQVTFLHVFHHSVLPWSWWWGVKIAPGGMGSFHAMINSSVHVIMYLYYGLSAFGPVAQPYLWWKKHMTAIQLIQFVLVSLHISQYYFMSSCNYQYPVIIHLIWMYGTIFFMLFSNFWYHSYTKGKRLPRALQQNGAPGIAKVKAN

log2 fold change, inactive:
CTU1 (UniProt Q7Z7A3) 0.005
DNAJC1 (UniProt Q96KC8) -0.081
EIF4E isoform 2 (UniProt P06730) -0.071
DIP2A (UniProt Q14689) 0.102
DBN1 isoform 3 (UniProt Q16643) 0.072
EXOC6 (UniProt Q8TAG9) 0.102
EXTL2 (UniProt Q9UBQ6) -0.061
DDOST (UniProt P39656) 0.156
DDX39A (UniProt O00148) 0.003
ERCC6 (UniProt Q03468) 0.05
DYRK1A isoform 2 (UniProt Q13627) -0.046
DBR1 (UniProt Q9UK59) 0.037
EEF1G isoform 2 (UniProt P26641) 0.059
DHFR (UniProt P00374) 0.192
EFL1 (UniProt Q7Z2Z2) -0.004
FAM114A2 (UniProt Q9NRY5) -0.017
DNAAF2 (UniProt Q9NVR5) 0.022
EXOC8 (UniProt Q8IYI6) 0.049
DUS3L (UniProt Q96G46) 0.042
DHPS (UniProt P49366) -0.04
EDEM2 (UniProt Q9BV94) -0.138
DHX16 (UniProt O60231) -0.001
ERCC2 (UniProt P18074) 0.014
DHCR24 (UniProt Q15392) 0.04
DNM2 (UniProt P50570) -0.02
EHBP1L1 (UniProt Q8N3D4) 0.083
FAM118B (UniProt Q9BPY3) 0.051
EBNA1BP2 (UniProt Q99848) 0.27
CUTA isoform 2 (UniProt O60888) -0.046
EXOC1 (UniProt Q9NV70) 0.112
DFFB (UniProt O76075) 0.005
ELOVL1 (UniProt Q9BW60) 0.029
FAM3A (UniProt P98173) 0.023
DTWD2 (UniProt Q8NBA8) 0.092
DDB1 (UniProt Q16531) -0.053
E2F4 (UniProt Q16254) 0.011
DPH5 isoform 5 (UniProt Q9H2P9) -0.018
CTNNB1 (UniProt P35222) -0.045
FAM50A (UniProt Q14320) -0.029
